Source: PubChem BioAssay (National Center for Advancing Translational Sciences (NCATS))
In the library only some 21% were active in any assay of this set; here they are far more common.
Pf growth 96h – P. falciparum growth inhibition at 96 hours; P. falciparum luciferase reporter growth, 96 h; Potency, µM (titrated, usually from 28.7 µM), actives largely listed as inhibitors; 320,000 compounds, 6.9% hits
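P. falciparum expressing integrated firefly luciferase, in erythrocytes at 2% hematocrit, 0.05% parasitemia, incubated with compounds 96 h at 37 C, 5% CO2. Growth inhibition read as loss of luminescence; two-generation exposure targets delayed-death apicoplast inhibitors.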
NS1 function inh – influenza NS1 inhibition | Potency, µM (highest dose often 46.1 µM) | 270,000 compounds, 0.4% hits | AID 2326; calls by dose curve; further: actives are rising curves; nearly all actives have a fitted effect of over 50% in size
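Read-out: OD600 growth recovery of NS1-expressing budding yeast. Cells grown overnight at 30C in -URA glucose medium, washed, resuspended and diluted 1:100 in 2% galactose assay medium, pH 6.0. Same strain lacking NS1 served as positive control.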
Cycloheximide cs – counter-screen hit for Shiga toxin inhibitors, cycloheximide | cell reporter, cycloheximide protein synthesis inhibition counterscreen | max response, % | 300,000 compounds, 12% hits; in the data active means max response mostly above about 13%, no sharp cut-off; inactive means mostly below about 14%; further: read at 38.3 µM for the half of the compounds with a filed dose
Shiga inhibitor – Shiga toxin inhibition; inhibition, % at 38.7 µM; 290,000 compounds, 9.2% hits; Vero cells, Shiga toxin protein synthesis inhibition reporter; in the data active means inhibition mostly above about 28%, no sharp cut-off; inactive means mostly below about 43%
Sm TGR inh – blocks Schistosoma mansoni thioredoxin glutathione reductase | Q962Y6 | purified TGR, DTNB reduction, TNB absorbance 405 nm | Potency, µM (top dose mostly 114 µM), hits mostly inhibitors | 360,000 compounds, 3% hits; further: nearly all actives have a fitted effect of over 60% in size
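TGR 20 nM + NADPH 100 uM (dispensed conc.), cpd preinc 15 min RT; start with NADPH (500 uM addition) then DTNB (15 mM addition). Kinetic TNB absorbance, 405 nm filter. Four-parameter Hill fit across titration.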
Pf growth 48h – inhibits P. falciparum growth in the first generation, 48 h | 310,000 compounds, 5.9% hits | Potency, µM (doses to about 28.7 µM), actives largely listed as inhibitors | P. falciparum luciferase growth in erythrocytes, 48 h
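Parasite viability was followed by luminescence of a genomically integrated firefly luciferase. Cultures held 0.1% parasitemia at 2% hematocrit (final), incubated under 5% CO2 at 37 C.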
A number is an active result; i = inactive; ? = inconclusive; nt = no result shown. Unless noted, the call rests on the fitted dose curve; in most records, active means well fitted curve in the direction sought with a large enough effect; inconclusive means small, poorly fitted or top-dose-only effect, or another doubt; inactive means no such curve, though single readings can be large; an effect the other way counts as inactive or inconclusive.

SMILES	Pf growth 96h	NS1 function inh	Cycloheximide cs	Shiga inhibitor	Sm TGR inh	Pf growth 48h
CCN1CCN(Cc2ccc(NC(=O)c3ccc(C)c(NC(=O)c4nccnc4N)c3)cc2C(F)(F)F)CC1	2.6µM	i	i	i	i	5.2µM
O=C(NCC(=O)N1CCN(S(=O)(=O)/C=C/c2ccccc2)CC1)c1ccc(Cl)cc1	i	i	i	i	i	i
CCCc1cc(C(=O)Nc2ccc(F)c(Cl)c2)no1	i	i	31	94	i	i
CCCCNC(=S)Nc1cccc(S(=O)(=O)NC2=NCCC2)c1	i	nt	nt	nt	40µM	i
NC(=O)C1CCN(C(=O)c2ccc3nc(-c4ccccc4)c(-c4ccccc4)nc3c2)CC1	?	i	i	i	i	10µM
COc1ccccc1/C=C/C(=O)Nc1ccc(S(=O)(=O)Nc2cc(C)nc(C)n2)cc1	i	i	i	i	i	i
O=C(NNC(=O)c1ccccn1)c1cccc([N+](=O)[O-])c1	i	nt	i	i	i	13.1µM
CCOC(=O)c1cc(-c2ccccc2)n(CC(=O)NCc2ccccc2OC)c1C	nt	nt	nt	nt	i	nt
O=C(CSc1cccc[n+]1[O-])Nc1cccc(Oc2ccccc2)c1	i	nt	21	i	i	i
CCn1c(C2CCN(Cc3ccccc3)CC2)n[nH]c1=S	i	nt	i	i	i	i
NS(=O)(=O)c1ccc(CCNC(=O)c2ccc3nc(CCc4ccccc4)oc3c2)cc1	nt	nt	nt	nt	i	nt
CC(OC(=O)CNC(=O)c1ccc(Cl)c(Cl)c1)C(=O)N1CCOCC1 (centres undefined)	?	nt	nt	nt	i	?
Cc1cccc(NC(=O)C2CCN(c3nnc(C)c4c(C)n(-c5ccccc5)nc34)CC2)c1C	nt	nt	nt	nt	i	nt
Cc1cccc(N2C(=O)CC(SC(=Nc3ccccc3)Nc3ccccc3)C2=O)c1 (centres undefined)	?	i	i	i	i	?
Cc1ccccc1Oc1nnc(-c2cccs2)c2ccccc12	?	i	i	i	i	i
N/C(=N\OC(=O)c1ccc2c(c1)OCO2)c1ccncc1	i	i	35.4	i	i	i
COC(=O)c1cccc(Nc2c3c(nc4ccccc24)CCC3)c1	i	i	i	i	i	12µM
Cc1cccc2nc(-c3ccco3)c(Nc3ccccc3)n12	i	nt	i	i	i	i
O=C(CSc1nnc(-c2ccccc2)o1)c1cccc([N+](=O)[O-])c1	nt	nt	nt	nt	i	nt
Cc1ccc(C(=O)Nc2ccccc2)cc1S(=O)(=O)Nc1ccccc1	nt	nt	nt	nt	i	nt
COc1ccc(-c2onc(C)c2-c2ccccc2)c(O)c1	i	i	i	i	i	nt
COc1ccc(C2=CC(c3ccc(OC)c(OC)c3)n3nnnc3N2)c(OC)c1 (centres undefined)	?	i	i	i	40µM	?
COc1ccc2[nH]c(CN3CCN(CC=C(C)C)C(CCO)C3)c(C)c2c1 (centres undefined)	?	i	i	nt	i	i
O=C(OCCCCN1C(=O)c2ccccc2C1=O)c1n[nH]c2ccccc12	13.1µM	i	i	i	i	?
O=C(NC(=Nc1nc2ccccc2o1)NC(=O)c1ccccc1)c1ccccc1	i	i	i	i	i	i
SMILES	Pf growth 96h	NS1 function inh	Cycloheximide cs	Shiga inhibitor	Sm TGR inh	Pf growth 48h
Cc1ccc(C(C)C)c(OCCCn2c(=O)oc3ccc(C)cc32)c1	nt	nt	nt	nt	i	nt
O=C(O)CCCN1CCCCC1	nt	i	nt	nt	nt	nt
CCc1ccc(S(=O)(=O)NC2CC(C)(C)NC(C)(C)C2)cc1	i	i	i	i	i	i
Nc1nc(SCc2ccc(Cl)cc2Cl)n[nH]1	nt	i	20.7	i	i	i
CCOc1ccc2c(c1)-c1c(ssc1=S)C(C)(C)N2C(=O)CSC1=NCCS1	1.7µM	?	i	i	i	?
CCN1CCN(c2ccc(S(=O)(=O)N3CCCCC3)cc2NC(=O)/C=C/c2ccc(OC)c(OC)c2)CC1	6.57µM	nt	nt	nt	i	6.57µM
O=S(=O)(Nc1nc2n(n1)C(c1ccccc1)C=C(c1ccc(Cl)cc1)N2)c1ccccc1 (centres undefined)	nt	nt	nt	nt	44.7µM	nt
Cc1ccc(S(=O)(=O)NNC(=S)NCCc2ccccc2)cc1	i	i	i	i	?	i
CCOc1ccc(N(C(=O)Cn2nnc3ccccc32)C(C(=O)NCc2ccccc2)c2ccc(OC)cc2)cc1 (centres undefined)	nt	nt	nt	nt	i	nt
O=C(Nc1ccc(F)cc1)c1cccnc1	i	i	i	i	i	i
O=C(NCC(=O)N1CCN(Cc2ccccc2)CC1)c1ccc(Cl)cc1	i	i	18	i	i	i
CCc1ncc(/C=C2\C(=O)Nc3ccccc32)[nH]1	i	i	26	i	i	i
CCOC(=O)c1[nH]c(CSc2nnc(-c3ccncc3)n2CCOC)c(C(=O)OCC)c1C	?	i	i	i	i	i
COc1cccc(NC(=O)c2ccc[n+](C)c2)c1	i	i	i	i	i	nt
CC(=O)C1=NOC(CNc2ncc(C(F)(F)F)cc2Cl)C1 (centres undefined)	i	i	17.2	i	i	i
O=C(Nc1ccc(Cl)cc1)Nc1cccc(C(=O)O)c1	3.7µM	i	52	110	i	i
COc1ccc(Nc2nc(C(=O)NCc3ccco3)cs2)cc1	?	i	14	i	i	?
O=C1c2ccccc2-c2c1cccc2C(=O)N1CCN(C(=O)c2ccco2)CC1	i	i	i	i	20µM	i
Cc1cccn2c(=O)c3cc(C(=O)NCc4ccco4)c(=N)n(C(C)C)c3nc12	nt	i	i	i	i	?
O=[N+]([O-])c1ccc(-c2nnc(CNC3CCCC3)o2)cc1	i	nt	i	i	i	i
O=C(c1cccc(S(=O)(=O)Nc2cccc(C(F)(F)F)c2)c1)N1CCCCC1	i	i	i	i	i	i
CC(C)c1ccc(N2C(=O)NC(=O)/C(=C\c3cnc(-c4ccccc4)nc3)C2=O)cc1	i	i	i	i	11µM	i
O=C1CC(/C=C/c2cccnc2)=Nc2ccccc2N1	?	i	17	i	i	?
Cc1ccc(/C=N/N2CCN(c3ccc(Cl)cc3)CC2)o1	i	i	i	i	i	i
CN1CCN(C(=O)C23CCC(C)(c4nc5ccccc5nc42)C3(C)C)CC1 (centres undefined)	i	i	i	i	i	?
SMILES	Pf growth 96h	NS1 function inh	Cycloheximide cs	Shiga inhibitor	Sm TGR inh	Pf growth 48h
O=C(Cc1ccc(Cl)cc1)NCC(=O)N1CCCCCC1	12µM	i	i	i	i	?
Cc1cccc(C(CC(=O)N2CCCC2)c2ccccc2)c1O (centres undefined)	i	i	i	i	i	i
[O-]/C(=C(\C(=S)Nc1ccc(SC(F)F)cc1)[n+]1ccccc1)c1cc(Cl)ccc1Cl	i	nt	i	i	i	i
N#Cc1cccc(NC(=O)C2CCN(S(=O)(=O)c3ccc4c(c3)CCCN4C(=O)C3CCC3)CC2)c1	nt	nt	nt	nt	i	nt
Oc1ccc(Cl)cc1CNCc1ccc(C(F)(F)F)cc1	5.9µM	nt	nt	nt	i	1.2µM
COc1ccc(CNC(=O)C2CCN(Cc3nc(-c4ccc(Cl)cc4)oc3C)CC2)cc1	nt	nt	nt	nt	i	nt
N#Cc1ccc(NC(=O)C2=COCCO2)cc1	i	nt	nt	nt	89µM	i
